Results reported in PubChem BioAssay AID540356 (Broad Institute, 2011).
The campaign covered roughly 2,500 compounds. About 360 (14%) were called active.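 Rule for the calls: active = signal-lowering compounds whose fitted half-maximal concentration AC50 is no higher than ten times their top tested concentration; inconclusive = flat curve with 30 to 70% inhibition, or poor fit; inactive = flat within 30%, signal increase, or AC50 above limit.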 Not all results are given here.

test: HRP/luminol detection interference without ALR, dose response, artefact control for ALR inhibitor project, biochemical, luminescence, no ALR or DTT, cherry-pick (AID 540356); settings: HRP/H2O2 luminol luminescence counterscreen; series mostly up to 10 µM; activity change, negative = inhibition: at the top concentration;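 for activity change, negative = inhibition: 0% = median of neutral control wells and -100% = median of quercitin 100 µM wells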

| SMILES | activity change, negative = inhibition | AC50 |
| --- | --- | --- |
| Cc1cc(S(=O)(=O)N2CCN(c3ccccc3O)CC2)c(C)s1 | -1.49% (inactive) |  |
| CN(CC(=O)N1CCN(c2ccccc2)CC1)S(=O)(=O)c1cnc[nH]1 | -1% (inactive) |  |
| COc1cccc(/C=N/n2c(-c3cc(C)[nH]n3)n[nH]c2=S)c1OC | -11.2% (inactive) |  |
| CC(=O)N1CCN=C1SCc1cccc(F)c1 | 0.475% (inactive) |  |
| Cc1cc(O)c(Sc2ncn[nH]2)cc1NS(=O)(=O)c1ccc(Cl)cc1 | -11.3% (inactive) |  |
| Cn1c(C2CCCCC2)nc2cc(N)ccc21 | -6.46% (inactive) |  |
| O=C1CC(=O)N(c2ccccc2)N1c1ccccc1 | -4.55% (inactive) |  |
| CN(C)c1ccc(/C=N/Nc2ccc(-n3ccnc3)nn2)cc1 | -5.8% (inactive) |  |
| Cc1ccc(-c2nc(Nc3cccc(C)c3)sc2CC(=O)O)cc1 | -2.49% (inactive) |  |
| COc1ccc(-c2n[nH]c(=S)n2-c2ccc(C)cc2)cc1OC | -2.1% (inactive) |  |
| Oc1ccc(-c2nc(-c3ccc(O)c(O)c3)cs2)cc1 |  | 6.17 µM (active) |
| NNC(=O)c1cccc(COc2ccccc2Br)c1 | 2.34% (inactive) |  |
| CN(C)c1ccc(NC(=O)CN2CCN(S(=O)(=O)c3cc(Cl)ccc3Cl)CC2)cc1 | -1.2% (inactive) |  |
| Cc1cc(Oc2ncccc2[N+](=O)[O-])c2cc(Cl)ccc2n1 | 0.22% (inactive) |  |
| CSCc1ccc(C(=O)NC(C)c2ccc(-n3ccnc3)cc2)cc1 (centres undefined) | 8.36% (inactive) |  |
| COc1cccc(NC(=O)CN2CCN(c3ccc(F)cc3)CC2)c1 | 0.116% (inactive) |  |
| CC(C)c1ccc(NC2CCCN(C(=O)CCCn3cncn3)C2)cc1 (centres undefined) | -0.691% (inactive) |  |
| COc1cccc(/C=N/NC(=O)NC2CCCCC2)c1O | -11.7% (inactive) |  |
| Cc1csc(/C(=N/OC(=O)c2ccco2)C(N)=O)n1 | -4.37% (inactive) |  |
| Oc1ccc(Br)cc1-c1cc(-c2ccco2)[nH]n1 | -3.86% (inactive) |  |

| SMILES | activity change, negative = inhibition | AC50 |
| --- | --- | --- |
| O=C1NC(=O)/C(=C\c2ccc(O)cc2O)S1 |  | 7.54 µM (active) |
| COc1cc(/C=N\NC(=O)c2ccc(-c3ccccc3)cc2)cc(OC)c1O | -2.4% (inactive) |  |
| COc1ccc(-n2c(-c3ccc(OC)c(OC)c3)n[nH]c2=S)cc1 | -7.41% (inactive) |  |
| COc1cccc(/C=N/NC(=O)CNC(=O)c2ccncc2)c1O | -1.7% (inactive) |  |
| CC(C)c1ccc(NC(=O)Cc2c(C(=O)O)n(C)c3ccccc23)cc1 | -6.86% (inactive) |  |
| CC(=O)NC(C)C(c1cccs1)N1CCN(c2ccccc2)CC1 (centres undefined) | -0.36% (inactive) |  |
| CN(CCCNC(=O)c1cccc(N2CCCC2=O)c1)c1ccccc1 | -1.85% (inactive) |  |
| CC(=O)N1CCN(c2ccc(NCc3ccccc3)cc2)CC1 |  | 8.41 µM (active) |
| NNC(=O)CCc1nc2ccc(O)cc2[nH]1 |  | 10.3 µM (active) |
| CC(=O)c1ccc(S(=O)(=O)N2CCNC(=O)C2)cc1 | 0.022% (inactive) |  |
| COc1cc(/C=N/n2c(C)n[nH]c2=S)ccc1OCc1ccccc1 | -10.1% (inactive) |  |
| Cc1nc(C(F)(F)F)c(C(=O)O)cc1-c1nc(-c2ccccc2)cs1 | -3.6% (inactive) |  |
| CCN(CC)c1ccc(C2CC(=O)Nc3cc(OC)c(OC)cc32)cc1 (centres undefined) | -0.735% (inactive) |  |
| COc1ccccc1N1CCN(CCc2n[nH]c(=S)n2-c2ccccc2)CC1 | -1.88% (inactive) |  |
| Cc1c(NS(=O)(=O)c2ccccc2)cc(Cl)c(O)c1C | -9.8% (inactive) |  |
| Nn1c(Nc2ccccc2)nc2sc3c(c2c1=O)CCCC3 | -4.23% (inactive) |  |
| COc1cc(/C=N/Nc2nc(=O)[nH]nc2C)ccc1O | -6.83% (inactive) |  |
| COc1cc(/C=N/NC(=O)c2cccc(NC(=O)c3ccccc3)c2)ccc1O | -4.89% (inactive) |  |
| O=S(c1ccc2ccccc2c1)c1cnns1 (centres undefined) | -1.35% (inactive) |  |
| O=C(CCn1cnc2ccccc21)N/N=C/c1ccc(O)cc1 |  | 9.88 µM (active) |

| SMILES | activity change, negative = inhibition | AC50 |
| --- | --- | --- |
| O=C(Nc1nc(-c2ccccc2)ns1)c1cccs1 | 0.554% (inactive) |  |
| CC(c1ccc(F)cc1)n1c(-c2cccs2)n[nH]c1=S (centres undefined) | -0.882% (inactive) |  |
| Cc1nc(SCc2cccnc2)[nH]c(=O)c1C | 1.87% (inactive) |  |
| O=C(NCCN1CCCc2ccccc21)C1CCC(=O)N(CCc2ccccc2)C1 (centres undefined) | 0.511% (inactive) |  |
| COc1ccc(/C=N/NC(=O)CCn2nc(C)cc2C)cc1O | -8.19% (inactive) |  |
| Oc1[nH]c2ccccc2c1C1=NCCCC1 | -3.74% (inactive) |  |
| Cn1nc(-c2ccc(Cl)cc2)c2cc(C(=O)NCCCN3CCCC3)sc21 | -0.462% (inactive) |  |
| COc1ccc(C(=O)N2CCCC(Nc3ccc(C)c(C)c3)C2)cc1 (centres undefined) | -3.42% (inactive) |  |
| COc1cc(/C=N/Nc2ccccc2)ccc1O | -7.74% (inactive) |  |
| Cc1cccc2nc(-c3cccnc3)c(Nc3ccccc3)n12 | 0.126% (inactive) |  |
| CCN(CC)c1ccc(NC(=O)c2ccc(Br)o2)cc1 |  | > 10 µM (inactive) |
| Cc1nc2ccc(-c3nc4ccc(N)cc4[nH]3)cc2[nH]1 |  | 4.68 µM (active) |
| Cn1cccc1CC(=O)N/N=C/c1ccc([N+](=O)[O-])cc1 | -1.17% (inactive) |  |
| Cc1ccc(S(=O)(=O)Nc2ccc(N(C)C)cc2)cc1 | 0.687% (inactive) |  |
| Cc1cc(C(=O)NNc2ccc(F)cc2F)no1 | 2.69% (inactive) |  |
| Nc1nc(-c2ccc3ccccc3c2)cs1 | 0.746% (inactive) |  |
| Cc1ccc(S(=O)(=O)NNC(=O)c2ccc3ccccc3n2)cc1 | -12.9% (inactive) |  |
| COc1ccccc1N1CCN(S(=O)(=O)c2ccccc2)CC1 | 5.49% (inactive) |  |
| O=C(NNc1ccc(O)cc1)c1ccc(Br)cc1 |  | 9.05 µM (active) |
